Here are results for 36 targets from the supplement of paper PMC10849652.

The full data set covers some 7,900 targets. This sample favours those with a hit. About 0.6% of all pairs of compound and target were hits.

Sequence of UniProt P36405 (P36405 whole entry, looked up): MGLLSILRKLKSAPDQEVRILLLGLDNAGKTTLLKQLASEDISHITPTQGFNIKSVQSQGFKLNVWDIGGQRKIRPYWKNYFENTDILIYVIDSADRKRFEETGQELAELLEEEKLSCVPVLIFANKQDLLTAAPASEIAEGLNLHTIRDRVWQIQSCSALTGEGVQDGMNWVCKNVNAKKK
Sequence of UniProt Q9Y6D6 (Q9Y6D6 whole entry, looked up): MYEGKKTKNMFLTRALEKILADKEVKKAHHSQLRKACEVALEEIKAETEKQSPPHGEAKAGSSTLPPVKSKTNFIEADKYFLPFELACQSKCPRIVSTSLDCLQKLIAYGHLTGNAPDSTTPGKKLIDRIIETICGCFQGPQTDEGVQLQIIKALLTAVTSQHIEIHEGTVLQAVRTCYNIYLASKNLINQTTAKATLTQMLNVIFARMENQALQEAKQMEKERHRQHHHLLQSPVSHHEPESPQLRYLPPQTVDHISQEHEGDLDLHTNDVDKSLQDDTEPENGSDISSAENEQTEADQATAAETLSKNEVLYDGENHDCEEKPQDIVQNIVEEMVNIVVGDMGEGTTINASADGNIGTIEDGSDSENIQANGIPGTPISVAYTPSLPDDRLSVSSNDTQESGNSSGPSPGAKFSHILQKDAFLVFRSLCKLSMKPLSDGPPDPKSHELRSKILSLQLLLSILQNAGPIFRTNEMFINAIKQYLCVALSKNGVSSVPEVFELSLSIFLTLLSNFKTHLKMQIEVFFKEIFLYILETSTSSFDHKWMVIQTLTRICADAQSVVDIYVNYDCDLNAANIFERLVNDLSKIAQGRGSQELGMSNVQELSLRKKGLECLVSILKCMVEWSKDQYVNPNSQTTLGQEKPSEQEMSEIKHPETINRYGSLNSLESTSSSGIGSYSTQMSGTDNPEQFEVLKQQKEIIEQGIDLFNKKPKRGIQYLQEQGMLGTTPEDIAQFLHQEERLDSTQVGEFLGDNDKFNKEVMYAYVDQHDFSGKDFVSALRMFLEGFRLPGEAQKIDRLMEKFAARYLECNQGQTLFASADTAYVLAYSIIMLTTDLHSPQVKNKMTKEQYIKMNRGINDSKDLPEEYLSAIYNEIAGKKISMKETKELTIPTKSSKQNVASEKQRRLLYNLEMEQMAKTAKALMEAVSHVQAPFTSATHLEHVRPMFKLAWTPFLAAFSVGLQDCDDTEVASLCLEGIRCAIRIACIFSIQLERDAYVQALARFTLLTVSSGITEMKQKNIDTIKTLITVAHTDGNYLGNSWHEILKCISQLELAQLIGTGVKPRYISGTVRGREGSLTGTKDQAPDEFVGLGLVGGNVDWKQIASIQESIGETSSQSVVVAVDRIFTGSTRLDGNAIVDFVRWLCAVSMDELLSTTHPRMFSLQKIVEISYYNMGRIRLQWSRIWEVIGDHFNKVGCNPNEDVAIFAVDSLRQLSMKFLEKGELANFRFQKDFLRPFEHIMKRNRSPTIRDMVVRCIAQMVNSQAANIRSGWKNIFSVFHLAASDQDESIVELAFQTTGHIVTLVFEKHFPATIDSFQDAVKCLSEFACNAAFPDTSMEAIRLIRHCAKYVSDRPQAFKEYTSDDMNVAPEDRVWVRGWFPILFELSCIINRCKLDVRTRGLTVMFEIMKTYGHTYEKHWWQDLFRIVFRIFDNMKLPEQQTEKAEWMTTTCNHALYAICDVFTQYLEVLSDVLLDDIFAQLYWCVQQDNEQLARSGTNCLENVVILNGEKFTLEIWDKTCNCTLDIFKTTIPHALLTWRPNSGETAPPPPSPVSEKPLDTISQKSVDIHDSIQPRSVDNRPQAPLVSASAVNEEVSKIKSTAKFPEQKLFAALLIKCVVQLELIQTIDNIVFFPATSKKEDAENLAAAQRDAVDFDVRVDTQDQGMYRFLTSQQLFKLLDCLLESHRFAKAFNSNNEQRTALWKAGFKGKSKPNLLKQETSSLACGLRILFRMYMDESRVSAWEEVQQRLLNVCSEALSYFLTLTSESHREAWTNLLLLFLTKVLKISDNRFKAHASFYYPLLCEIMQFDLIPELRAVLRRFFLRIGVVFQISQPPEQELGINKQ
Sequence of UniProt P30837 (P30837 whole entry, looked up): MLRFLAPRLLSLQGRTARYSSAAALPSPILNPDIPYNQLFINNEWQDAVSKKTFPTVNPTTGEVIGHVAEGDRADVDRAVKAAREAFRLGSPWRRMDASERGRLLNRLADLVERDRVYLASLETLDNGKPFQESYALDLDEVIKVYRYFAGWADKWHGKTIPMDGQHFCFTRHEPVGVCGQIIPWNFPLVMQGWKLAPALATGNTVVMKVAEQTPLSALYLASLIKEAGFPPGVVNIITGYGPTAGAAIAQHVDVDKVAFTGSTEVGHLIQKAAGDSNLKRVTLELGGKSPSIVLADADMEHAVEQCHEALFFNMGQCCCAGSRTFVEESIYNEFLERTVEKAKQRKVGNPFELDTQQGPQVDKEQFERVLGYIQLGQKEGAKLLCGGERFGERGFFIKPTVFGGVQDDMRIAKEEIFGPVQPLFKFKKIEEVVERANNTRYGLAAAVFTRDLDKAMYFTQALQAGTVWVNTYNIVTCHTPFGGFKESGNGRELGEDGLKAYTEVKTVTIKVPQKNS
Sequence of UniProt P98196 (P98196 whole entry, looked up): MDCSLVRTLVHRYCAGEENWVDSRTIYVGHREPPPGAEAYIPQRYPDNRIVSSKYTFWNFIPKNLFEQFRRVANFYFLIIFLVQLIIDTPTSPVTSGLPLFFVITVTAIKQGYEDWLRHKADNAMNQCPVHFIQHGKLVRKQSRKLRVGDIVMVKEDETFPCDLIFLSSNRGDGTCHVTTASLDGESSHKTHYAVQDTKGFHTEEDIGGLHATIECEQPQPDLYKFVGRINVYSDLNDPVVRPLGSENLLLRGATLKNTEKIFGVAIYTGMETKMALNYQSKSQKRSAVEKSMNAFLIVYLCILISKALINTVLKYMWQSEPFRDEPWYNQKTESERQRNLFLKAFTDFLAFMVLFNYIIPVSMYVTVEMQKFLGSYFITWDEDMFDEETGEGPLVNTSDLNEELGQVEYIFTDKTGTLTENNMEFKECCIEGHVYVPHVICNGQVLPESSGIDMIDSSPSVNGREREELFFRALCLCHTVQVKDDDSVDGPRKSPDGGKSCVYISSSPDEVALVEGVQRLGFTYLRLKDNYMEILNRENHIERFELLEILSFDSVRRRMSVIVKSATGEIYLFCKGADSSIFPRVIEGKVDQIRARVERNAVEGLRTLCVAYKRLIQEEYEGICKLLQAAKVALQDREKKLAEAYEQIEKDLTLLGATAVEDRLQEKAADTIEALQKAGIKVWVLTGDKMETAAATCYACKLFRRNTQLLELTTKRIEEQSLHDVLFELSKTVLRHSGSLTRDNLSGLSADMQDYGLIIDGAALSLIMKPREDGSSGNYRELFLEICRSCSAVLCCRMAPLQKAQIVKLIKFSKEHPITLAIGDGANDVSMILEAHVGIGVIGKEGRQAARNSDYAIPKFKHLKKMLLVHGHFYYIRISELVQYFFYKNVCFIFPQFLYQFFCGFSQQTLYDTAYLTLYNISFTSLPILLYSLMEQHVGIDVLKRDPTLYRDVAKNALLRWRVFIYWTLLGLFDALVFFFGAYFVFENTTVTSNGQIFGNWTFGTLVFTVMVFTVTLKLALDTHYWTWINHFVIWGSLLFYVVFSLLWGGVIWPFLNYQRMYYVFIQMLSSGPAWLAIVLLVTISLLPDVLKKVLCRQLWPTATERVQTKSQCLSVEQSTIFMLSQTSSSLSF
Sequence of UniProt P25440 (P25440 whole entry, looked up): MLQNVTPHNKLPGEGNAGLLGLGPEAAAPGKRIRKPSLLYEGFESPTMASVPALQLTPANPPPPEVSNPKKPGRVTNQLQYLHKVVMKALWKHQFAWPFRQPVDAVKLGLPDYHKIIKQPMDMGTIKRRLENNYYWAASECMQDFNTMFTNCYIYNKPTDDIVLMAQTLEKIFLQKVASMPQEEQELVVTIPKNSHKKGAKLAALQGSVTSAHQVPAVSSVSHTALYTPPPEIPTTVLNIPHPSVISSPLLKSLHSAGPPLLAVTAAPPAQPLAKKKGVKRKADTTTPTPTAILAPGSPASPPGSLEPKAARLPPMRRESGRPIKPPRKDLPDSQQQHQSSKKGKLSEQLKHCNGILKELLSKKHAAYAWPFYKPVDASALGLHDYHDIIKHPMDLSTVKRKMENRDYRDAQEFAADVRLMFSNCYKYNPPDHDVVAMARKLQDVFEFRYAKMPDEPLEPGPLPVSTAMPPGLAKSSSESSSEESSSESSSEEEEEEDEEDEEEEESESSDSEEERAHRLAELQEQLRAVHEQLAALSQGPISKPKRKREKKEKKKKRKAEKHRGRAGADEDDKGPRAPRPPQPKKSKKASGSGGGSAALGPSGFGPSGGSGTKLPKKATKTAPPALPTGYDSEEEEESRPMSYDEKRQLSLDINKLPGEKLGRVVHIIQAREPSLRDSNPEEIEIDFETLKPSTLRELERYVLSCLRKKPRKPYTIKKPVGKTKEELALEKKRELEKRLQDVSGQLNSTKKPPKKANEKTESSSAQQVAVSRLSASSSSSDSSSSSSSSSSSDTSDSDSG
Sequence of UniProt Q8NBU5 (Q8NBU5 whole entry, looked up): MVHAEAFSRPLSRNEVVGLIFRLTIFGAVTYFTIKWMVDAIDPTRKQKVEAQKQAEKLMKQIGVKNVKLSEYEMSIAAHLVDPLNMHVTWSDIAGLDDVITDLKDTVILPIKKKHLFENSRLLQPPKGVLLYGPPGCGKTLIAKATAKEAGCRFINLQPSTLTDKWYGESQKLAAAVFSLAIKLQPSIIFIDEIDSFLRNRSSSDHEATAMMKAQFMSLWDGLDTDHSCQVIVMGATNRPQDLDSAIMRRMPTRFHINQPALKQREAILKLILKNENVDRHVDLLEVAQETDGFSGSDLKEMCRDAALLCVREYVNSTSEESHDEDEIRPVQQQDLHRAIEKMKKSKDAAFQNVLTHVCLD
Sequence of UniProt P24666 (P24666 whole entry, looked up): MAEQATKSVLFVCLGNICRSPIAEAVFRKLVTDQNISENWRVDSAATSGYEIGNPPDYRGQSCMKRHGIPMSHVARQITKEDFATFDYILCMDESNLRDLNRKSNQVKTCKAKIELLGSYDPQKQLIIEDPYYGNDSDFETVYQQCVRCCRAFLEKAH

Compound in one assay: C1=CC=C(C=C1)[C@H](COC2=CC3=C(C=C2)NC(=O)N3)NC(=O)C4=CC=CN(C4=O)CC5=CC(=C(C=C5)F)F
Nature of the assay: log2 fold change, soluble protein after heating vs DMSO (PISA); higher = thermal stabilisation; K562 cells, 10 uM, 30 min; active = over 0.2 and 3.5 SD of the protein, either way, in both replicates (recomputed). The method, boiled down:
(§1)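 K562 cells (2×10^6 cells/mL) were treated with 10 μM compound for 30 min, and aliquots were heated for 3 min over 48°C-58°C. Pooled aliquots were extracted in PBS with 0.5% NP-40 at 4°C, and the supernatant after 21,000xg for 90 min was measured by TMTpro 16plex LC-MS/MS with channel sums equalised. Reported thermal stability, relative to control samples and from duplicates, is a log2 fold change.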
For ARL6IP4 (UniProt Q66PJ3), the log2 fold change was 0.036 (inactive).
On to ATP7B (UniProt P35670), for which the log2 fold change is 0 (inactive).
On the same count and under the same terms, with B4GALT1 (UniProt P15291) the figure was 0.034 (inactive); with ARL2BP (UniProt Q9Y2Y0), -0.076 (inactive); with ASS1 (UniProt P00966), -0.099 (inactive).
On to ATAD1 (UniProt Q8NBU5), for which the log2 fold change was 0.016 (inactive).
Turning to ACAP2 (UniProt Q15057), the log2 fold change is -0.009 (inactive).
ATG4B isoform 2 (UniProt Q9Y4P1): the log2 fold change is -0.079 (inactive).
On the same count and under the same terms, the result for ATL2 (UniProt Q8NHH9) reads -0.019 (inactive); that for ATP6V1H (UniProt Q9UI12), -0.003 (inactive); that for AGPAT5 (UniProt Q9NUQ2), -0.015 (inactive).
For ABHD16A (UniProt O95870), the log2 fold change was -0.005 (inactive).
Still for that read-out and setting: with BTAF1 (UniProt O14981) the figure was 0.051 (inactive); with ARHGAP1 (UniProt Q07960), -0.02 (inactive); with ATP9B (UniProt O43861), -0.092 (inactive).
As to ATP5IF1 (UniProt Q9UII2), the log2 fold change is 0.016 (inactive).
Same read-out and setting: the result for ARMC10 (UniProt Q8N2F6) reads 0.035 (inactive); that for ANAPC2 (UniProt Q9UJX6), -0.017 (inactive); that for ATP11A (UniProt P98196), 0.001 (inactive).
For ALG14 (UniProt Q96F25), the log2 fold change is -0.008 (inactive).
As to ACP1 isoform 2 (UniProt P24666), the log2 fold change is -0.107 (inactive).
With ACIN1 (UniProt Q9UKV3), the log2 fold change is 0.003 (inactive).
The same measure, in the same setting: with ALDH1B1 (UniProt P30837) the figure was 0.037 (inactive); with ARL6IP6 (UniProt Q8N6S5), -0.003 (inactive).
Consider BRD2 isoform 2 (UniProt P25440), for which the log2 fold change was -0.257 (inactive).
On to ASH2L (UniProt Q9UBL3), for which the log2 fold change was 0.016 (inactive).
On to ATXN3 isoform 1 (UniProt P54252), for which the log2 fold change was -0.012 (inactive).
For ADD3 (UniProt Q9UEY8), the log2 fold change was 0.019 (inactive).
With AKR1C3 (UniProt P42330), the log2 fold change is 0.155 (inactive).
In the case of ACP2 (UniProt P11117), the log2 fold change was 0.027 (inactive).
With ACOX3 (UniProt O15254), the log2 fold change is 0.015 (inactive).
Same read-out and setting: with ARL3 (UniProt P36405) the figure was -0.002 (inactive).
With AKAP8L (UniProt Q9ULX6), the log2 fold change was -0.011 (inactive).
In the case of BAIAP2 (UniProt Q9UQB8), the log2 fold change was -0.019 (inactive).
In the case of ARFGEF1 (UniProt Q9Y6D6), the log2 fold change is -0.012 (inactive).
On to ARFIP1 (UniProt P53367), for which the log2 fold change is 0.04 (inactive).

Compound in a further assay: CC1=C(SC2=C1C(=N[C@H](C3=NN=C(N32)C)CC(=O)N)C4=CC=C(C=C4)Cl)C
Described as above. The gist of the method:
as §1
As for ARL6IP4 (UniProt Q66PJ3), the log2 fold change is 0.027 (inactive).
Still for that read-out and setting: with ATP7B (UniProt P35670) the figure was 0.094 (inactive); with B4GALT1 (UniProt P15291), 0.057 (inactive); with ARL2BP (UniProt Q9Y2Y0), 0 (inactive).
Regarding ASS1 (UniProt P00966), the log2 fold change was -0.036 (inactive).
The same measure, in the same setting: with ATAD1 (UniProt Q8NBU5) the figure was 0.055 (inactive).
On the same count and under the same terms, with ACAP2 (UniProt Q15057) the figure was -0.001 (inactive).
The same measure, in the same setting: the result for ATG4B isoform 2 (UniProt Q9Y4P1) reads 0.056 (inactive); that for ATL2 (UniProt Q8NHH9), 0.05 (inactive).
In the case of ATP6V1H (UniProt Q9UI12), the log2 fold change is 0.065 (inactive).
In the case of AGPAT5 (UniProt Q9NUQ2), the log2 fold change is 0.064 (inactive).
On the same count and under the same terms, with ABHD16A (UniProt O95870) the figure was 0.011 (inactive).
BTAF1 (UniProt O14981): the log2 fold change is -0.003 (inactive).
Take ARHGAP1 (UniProt Q07960): the log2 fold change is 0.023 (inactive).
Consider ATP9B (UniProt O43861), for which the log2 fold change was -0.001 (inactive).
Turning to ATP5IF1 (UniProt Q9UII2), the log2 fold change was -0.087 (inactive).
As to ARMC10 (UniProt Q8N2F6), the log2 fold change was -0.017 (inactive).
As for ANAPC2 (UniProt Q9UJX6), the log2 fold change was 0.016 (inactive).
For the target ATP11A (UniProt P98196), the log2 fold change is -0.003 (inactive).
Take ALG14 (UniProt Q96F25): the log2 fold change is 0.019 (inactive).
Turning to ACP1 isoform 2 (UniProt P24666), the log2 fold change was -0.028 (inactive).
As to ACIN1 (UniProt Q9UKV3), the log2 fold change is 0.095 (inactive).
The same measure, in the same setting: with ALDH1B1 (UniProt P30837) the figure was 0.064 (inactive).
With ARL6IP6 (UniProt Q8N6S5), the log2 fold change is 0.113 (inactive).
In the case of BRD2 isoform 2 (UniProt P25440), the log2 fold change was 2.34 (active).
Regarding ASH2L (UniProt Q9UBL3), the log2 fold change was -0.013 (inactive).
Consider ATXN3 isoform 1 (UniProt P54252), for which the log2 fold change was 0.001 (inactive).
On to ADD3 (UniProt Q9UEY8), for which the log2 fold change is 0.034 (inactive).
The same measure, in the same setting: the result for AKR1C3 (UniProt P42330) reads 0.049 (inactive).
Same read-out and setting: the result for ACP2 (UniProt P11117) reads -0.023 (inactive).
Regarding ACOX3 (UniProt O15254), the log2 fold change is 0.238 (inactive).
Consider ARL3 (UniProt P36405), for which the log2 fold change is 0.04 (inactive).
AKAP8L (UniProt Q9ULX6): the log2 fold change is -0.186 (inactive).
Take BAIAP2 (UniProt Q9UQB8): the log2 fold change is 0.071 (inactive).
Consider ARFGEF1 (UniProt Q9Y6D6), for which the log2 fold change was 0.034 (inactive).
In the case of ARFIP1 (UniProt P53367), the log2 fold change is 0.042 (inactive).
